Experimental data: PubChem BioAssay AID540276 (National Center for Advancing Translational Sciences (NCATS), 2011)
About 5,400 (1.8%) of roughly 300,000 compounds were called active. Not shown: some 28% with an inconclusive outcome. Shown is part of a subset that was picked to be rich in actives. Unmarked numbers belong to inactive results. The call rests on the fitted dose curve; tested in HEK293 cells.

Experiment: qHTS for inhibitors of binding or entry into cells for Marburg Virus
Details: Marburg virus pseudotyped entry inhibition, cell reporter; series mostly up to 37.8 µM; activity change, negative = inhibition: at the top concentration
On the % scale 0 is the no-effect control and ±100 the full control effect; potency means the concentration at half of the fitted maximal effect.

With Cc1noc(/C=C/c2ccco2)c1S(=O)(=O)N1CCC(C(=O)Nc2ccc(Cl)cn2)CC1 the Potency was 6.51 µM (active).
With Cc1nnc(SCC(=O)N2c3ccccc3C(C)(c3ccc(Cl)cc3)CC2(C)C)s1 (configuration not stated) the Potency was 10 µM (active).
In the case of Cc1ccccc1NC(=O)Cc1nnc(SCC(=O)N2CCN(c3ccccc3)CC2)n1C, the Potency is reported as “inactive”.
In the case of Cn1c(Cc2cccc3ccccc23)nnc1SCC(=O)N1CCN(c2cccc(Cl)c2)CC1, the Potency is reported as 12.6 µM (active).
In the case of CN1CCC[C@@H]1CCO[C@](C)(c1ccccc1)c1ccc(Cl)cc1, the Potency is reported as 9.2 µM (active).
In the case of O=C(Nc1nnc(-c2ccccc2)o1)c1cccc(S(=O)(=O)N2CCOCC2)c1, the Potency is reported as 12.6 µM (active).
With Cc1c(CCO)c(=O)[nH]n1C(=O)c1c(F)cccc1F the Potency was 2.06 µM (active).
In the case of Cc1ccc(CCC(=O)Nc2ncc(Cc3cc(Cl)ccc3Cl)s2)o1, the Potency is reported as 0.651 µM (active).
For CCCCC(=O)NC(c1ccc(OC)c(OC)c1)c1ccc2cccnc2c1O (configuration not stated), the Potency was 3.16 µM (active).
In the case of CN(C)c1ccc(NC(=S)N(CCc2ccccc2)C2CC(=O)N(c3c(Cl)cccc3Cl)C2=O)cc1 (configuration not stated), the Potency is reported as 4.47 µM (active).
In the case of CC(=O)c1c(C)[nH]c(C(=O)OCC(=O)Nc2cc(S(=O)(=O)N3CCCCC3)ccc2C)c1C, the Potency is reported as 9.2 µM (active).
In the case of COc1ccc(CCC(=O)Nc2ccc(Cl)c(S(=O)(=O)N3CCOCC3)c2)cc1OC, the Potency is reported as 6.31 µM (active).
With COc1ccc(NS(=O)(=O)c2ccc(N3CCOCC3)c(NC(=O)c3ccccc3Br)c2)cc1 the Potency was 2.51 µM (active).

Compared with Cc1cccc(NC(=O)C2CCN(S(=O)(=O)c3c(C)noc3/C=C/c3ccco3)CC2)c1, Cc1nc(-c2ccc(F)cc2)c(CC(=O)Nc2cc(S(=O)(=O)N3CCCCC3)ccc2C)s1 is lower in “activity change, negative = inhibition” value: 2.11% [at 46.1 µM] for the first, -29.3% [at 46.1 µM] for the second.

Going from Cn1c(CNC(=O)c2ccco2)nnc1SCC(=O)N1CCN(c2ccccc2)CC1 to O=C(CSc1nc(C2CC2)nc2ccccc12)Nc1cccc(O)c1, the “activity change, negative = inhibition” value falls from -1.96% [at 46.1 µM] to -15.4% [at 46.1 µM].

Compared with Cc1ccc(CSCC(=O)N(C)CC(=O)Nc2cccc(F)c2)cc1, Cc1ccc(N2CC(C(=O)Nc3ccc(N(C)C)cc3)CC2=O)cc1Cl (configuration not stated) is higher in “activity change, negative = inhibition” value: -2.21% [at 46.1 µM] for the first, 1.2% [at 46.1 µM] for the second.

Compared with O=C(OCCOc1ccccc1F)c1cc(S(=O)(=O)N2CCOCC2)ccc1F, CS(=O)(=O)c1ccc(Cl)c(NC(=O)COC(=O)c2cccc(S(=O)(=O)N3CCCC3)c2)c1 is higher in “activity change, negative = inhibition” value: -2.85% [at 46.1 µM] for the first, 13.1% [at 46.1 µM] for the second.

First: Cc1cccc(NC(=O)c2cccnc2Cl)n1
Second: CCOc1ccc(-n2c(SCC(=O)Nc3cc(C(=O)O)ccc3Cl)nc3ccccc3c2=O)cc1
The “activity change, negative = inhibition” value of the first is lower: 4.02% [at 46.1 µM] for the first, 21.7% [at 46.1 µM] for the second.

First: N#CCCN(C(=O)COC(=O)c1ccc2c(c1)OCCO2)c1ccccc1
Second: CC(C=Cc1ccccc1)=NNS(=O)(=O)c1ccc([N+](=O)[O-])cc1
The “activity change, negative = inhibition” value of the first is lower: -14.4% [at 46.1 µM] for the first, 5.6% [at 46.1 µM] for the second.

Compared with COc1ccccc1NC(=O)COC(=O)CNC(=O)C1CCCCC1, CCOCCCN1C(=O)C2C(C(=O)Nc3ccc(OCC)cc3)C3C=CC2(O3)C1C(=O)NC1CCCCC1 (configuration not stated) is higher in “activity change, negative = inhibition” value: -18.1% [at 46.1 µM] for the first, -0.0854% [at 46.1 µM] for the second.

Compared with Cc1nnc(SCC(=O)NCc2ccccc2)s1, Cc1nnc(SCC(=O)N2CCc3ccccc3C2)s1 is higher in “activity change, negative = inhibition” value: 1.81% for the first, 18.1% for the second.

Compared with Nn1c(SCC(=O)Nc2ccc3c(c2)CCC3)nnc1C1CC1, COc1ccc(CC(=O)Nc2ccc3c(c2)CCC3)cc1S(=O)(=O)N1CCOCC1 is higher in “activity change, negative = inhibition” value: -14.3% for the first, -5.43% for the second.

Going from Cc1cccc(C(=O)N[C@H](C(=O)NCc2cccs2)C(C)C)c1 to O=C(NNC(=S)Nc1ccccc1)c1cccc(S(=O)(=O)N2CCOCC2)c1, the “activity change, negative = inhibition” value rises from 2.48% to 9.66%.

First: CCCOC(=O)CSC1=C(C#N)[C@H](c2ccccc2OCC)[C@H](C#N)C(=O)N1
Second: CCOc1ccccc1NC(=O)CCc1ccc(C)o1
The “activity change, negative = inhibition” value of the first is higher: 3.94% for the first, -18.1% for the second.

First: C=CC1=C(C)C2=NC1=CC1=NC(=CC3=NC(=CC4=NC(=C2)C(C)=C4CCC(=O)O)C(CCC(=O)O)=C3C)C(C=C)=C1C
Second: Cc1cnc(NC(=O)CSc2nnc(-c3ccc(Cl)cc3Cl)n2N)s1
The “activity change, negative = inhibition” value of the first is lower: -14.8% for the first, 0% for the second.

Compared with CC(C)(c1ccccc1)c1ccc(OCCN)cc1, Cc1c(CCO)c(=O)n(-c2ccccc2)n1S(=O)(=O)c1ccc(F)cc1 is higher in “activity change, negative = inhibition” value: -30.5% for the first, 4.52% for the second.

Going from Cc1ccc(S(=O)(=O)Nc2ccc(F)c(S(=O)(=O)N3CCOCC3)c2)cc1 to CC(=O)Nc1ccc(S(=O)(=O)Nc2ccc(N3CCOCC3)c(F)c2)cc1, the “activity change, negative = inhibition” value rises from -16.5% to -4.97%.

First: O=C(c1cccc(S(=O)(=O)N2CCOCC2)c1)N1CCOCC1
Second: O=C(CCc1ccc(S(=O)(=O)N2CCOCC2)cc1)Nc1ccc2ccccc2c1
The “activity change, negative = inhibition” value of the first is higher: 14% for the first, -24% for the second.

Compared with C/C(=N/OC(=O)c1ccc(Br)cc1)c1ccc(C)cc1, COC(=O)CN(C(=S)Nc1ccc(Cl)cc1)C1CC(=O)N(c2ccc(OC)cc2)C1=O (configuration not stated) is higher in “activity change, negative = inhibition” value: -8.65% for the first, 13.8% for the second.

Compared with CC(=O)NC1(c2ccc(F)cc2)CCN(C(=O)c2c(F)cccc2F)CC1, COc1ccc(NS(=O)(=O)c2ccc(C)c(C(=O)NCC(c3cccs3)N3CCOCC3)c2)cc1 (configuration not stated) is lower in “activity change, negative = inhibition” value: 28% for the first, 17.2% for the second.

First: COc1ccc(CCNC(=O)C(Sc2ccccn2)c2ccccc2)cc1OC (configuration not stated)
Second: CCn1c(C(O)c2cc(OC)ccc2OC)nc2ccccc21 (configuration not stated)
The “activity change, negative = inhibition” value of the first is lower: -0.361% for the first, 11.4% for the second.

First: C=CCn1c(COc2cccc3cccnc23)nnc1SCC(=O)OC
Second: CCN(CC(=O)Nc1cc(Cl)ccc1C)C(=O)CSCc1ccccc1
The “activity change, negative = inhibition” value of the first is higher: 0.388% for the first, -23.3% for the second.

With CCCCCN(C(=O)CCC(=O)OCC(=O)NC1CCC(C)CC1)c1c(N)n(CCCC)c(=O)[nH]c1=O (configuration not stated) the “activity change, negative = inhibition” value was -5.54%.
